Inconclusive results are not listed. Activity calls are given as the source filed them. Unless noted, calls come from the whole dose curve; as a rule, active = well fitted curve in the direction sought with a large enough effect in the repeat runs; inconclusive = weak or mixed curves; inactive = no such curve, though single readings can be large; an effect the other way counts as inactive or inconclusive.
How the values were obtained:
[1] = qHTS assay for small molecules that induce genotoxicity in human embryonic kidney cells expressing luciferase-tagged ATAD5 (AID 651632); note: nearly all actives have a fitted effect of over 15% in size; note: potency is the fitted concentration of half-maximal effect
Summary of the method: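 Luminescence read-out: after 16 hr compound exposure at 37C, ATAD5-luciferase HEK293T cells received Amplite, 30 min RT, then CCD imaging. A rise in signal marks genotoxic stress.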

[2] = qHTS assay for small molecule agonists of the p53 signaling pathway - cell viability (AID 651633; calls by dose curve; note: nearly all actives have a fitted effect of over 30% in size; note: potency is the fitted concentration of half-maximal effect)
Summary of the method: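 Viability counter-read: CellTiter-Glo luminescence (30 min, room temperature) in the same p53RE-bla plates. These plates had been exposed to compounds for 16 h at 37 C.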

[3] = qHTS assay for small molecule disruptors of the mitochondrial membrane potential - cell viability (AID 720634; calls by dose curve; note: nearly all actives have a fitted effect of over 20% in size; note: potency is the fitted concentration of half-maximal effect)
Summary of the method: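 Luminescence from CellTiter-Glo (ATP content) gave viability in HepG2 cells, read in the same wells as the MMP dye assay after 1 hr compound exposure at 37 C.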

[4] = qHTS assay to test for compound auto fluorescence at 535 nm (green) in HepG2 cells (AID 720675)
[5] = qHTS assay to test for compound auto fluorescence at 460 nm (blue) in HEK293 cells (AID 720678)
Summary of the method: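 HEK293, 2,000 cells/well, 10% dialyzed FBS; attach 4-5 hr 37C; pin compound or DMSO; o/n 37C/5% CO2; fluorescence 405/460 nm; triamterene-equivalent units.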

[6] = qHTS assay to test for compound auto fluorescence at 535 nm (green) in HEK293 cells (AID 720680)
[7] = qHTS assay to test for compound auto fluorescence at 460 nm (blue) in HEK293 cell free culture (AID 720681)
Summary of the method: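 Blue fluorescence (Ex 405/Em 460 nm, triamterene-equivalent) was read immediately after pin transfer of compound or DMSO into medium (DMEM, 10% FBS) without cells.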

[8] = qHTS assay to test for compound auto fluorescence at 535 nm (green) in HEK293 cell free culture (AID 720682)
Summary of the method: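 Each library compound, or DMSO control, is added by pintool to medium alone, comprising DMEM and 10% FBS. Emission at 535 nm following 485 nm excitation is quantified against fluorescein.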

[9] = qHTS assay to test for compound auto fluorescence at 590 nm (red) in HEK293 cell free culture (AID 720683)
Summary of the method: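 Red-channel autofluorescence of compounds in culture medium (DMEM, 10% FBS), no cells, measured at 540/590 nm. Rose Bengal sodium is the reference fluorophore for equivalence.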

[10] = qHTS assay to test for compound auto fluorescence at 590 nm (red) in HepG2 cell free culture (AID 720684)
Summary of the method: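 No cells present: MEM + 10% FBS only. Compound pinned in, red label read (540/590 nm). Activity = fluorescence equivalent to Rose Bengal sodium.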

[11] = qHTS assay to test for compound auto fluorescence at 460 nm (blue) in HepG2 cell free culture (AID 720685)
Summary of the method: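 Cell-free plates of MEM plus 10% FBS received 23 nL compound or DMSO vehicle; blue-channel (405/460 nm) intensity scored against triamterene as reference fluorophore.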

[12] = qHTS assay to test for compound auto fluorescence at 535 nm (green) in HepG2 cell free culture (AID 720686)
[13] = qHTS assay to test for compound auto fluorescence at 460 nm (blue) in HepG2 cells (AID 720687)
Summary of the method: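 Blue-channel autofluorescence (Ex/Em 405/460 nm, triamterene-equivalent) was measured after 1 hr compound exposure at 37 C, 5% CO2. Cells were HepG2, plated overnight at 37 C in MEM plus 10% FBS.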

[14] = qHTS assay for small molecules that induce genotoxicity in human embryonic kidney cells expressing luciferase-tagged ATAD5 - cell viability (AID 651634; calls by dose curve; note: nearly all actives have a fitted effect of over 25% in size; note: potency is the fitted concentration of half-maximal effect)
Summary of the method: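 HEK293T ATAD5-luc cells, 2,000/well; compound 15.5 hr, 37C/5% CO2; CellTiter-Fluor 30 min, 37C; fluorescence read.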

[15] = qHTS assay to test for compound auto fluorescence at 590 nm (red) in HepG2 cells (AID 720674)
Summary of the method: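 1 hr compound incubation on HepG2 cells, 37 C, 5% CO2; plate read ex 540 nm / em 590 nm; intensities reported as Rose Bengal sodium equivalents.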

[16] = qHTS assay to test for compound auto fluorescence at 590 nm (red) in HEK293 cells (AID 720679)
Summary of the method: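 Intensity at 540nm excitation and 590nm emission is reported as Rose Bengal sodium-equivalent autofluorescence. Measurements followed overnight exposure (37C, 5% CO2) of HEK293 cells, 2,000 per well, to 23 nL compound.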

[17] = biological target: Glucocorticoid receptor (Homo sapiens) (UniProt P04150); assay: qHTS assay to identify small molecule agonists of the glucocorticoid receptor (GR) signaling pathway (AID 720691; active = well fitted activation curve with a large enough effect in the signal ratio in the repeat runs, not every such curve was filed as active; the % refers to the signal ratio); conditions: GR-bla HeLa, beta-lactamase reporter ratio, 18 h; activation: at 62.4 µM (top of the series)
Summary of the method: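 HeLa GR-bla reporter line; cells pre-incubated 4 h, compound in DMSO 18 h at 37 C; LiveBLAzer B/G FRET substrate 2 h RT; fluorescence intensity read-out.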

[18] = biological target: Glucocorticoid receptor (Homo sapiens) (UniProt P04150); assay: qHTS assay to identify small molecule antagonists of the glucocorticoid receptor (GR) signaling pathway (AID 720692; active = well fitted inhibition curve with a large enough effect in the signal ratio in the repeat runs, not every such curve was filed as active; the % refers to the signal ratio)
Summary of the method: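 Read-out: beta-lactamase FRET substrate fluorescence, 2 h at room temperature, in HeLa cells stably carrying a GRE-driven bla reporter. Compounds were co-incubated with 5 nM dexamethasone agonist (final) for 18 h at 37 C.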

[19] = qHTS assay for small molecule disruptors of the mitochondrial membrane potential (AID 720635); note: potency is the fitted concentration of half-maximal effect
Summary of the method: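 Mitochondrial membrane potential tracked with Mito-MPS dye, red aggregates (ex 540/em 590 nm) against green monomers (ex 490/em 535 nm). Compound treatment 1 hr at 37C, dye 30 min in HepG2.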
% is set by controls: 0 for no effect and ±100 for the full control effect.

Sequence of Glucocorticoid receptor (Homo sapiens) (P04150 whole entry, looked up): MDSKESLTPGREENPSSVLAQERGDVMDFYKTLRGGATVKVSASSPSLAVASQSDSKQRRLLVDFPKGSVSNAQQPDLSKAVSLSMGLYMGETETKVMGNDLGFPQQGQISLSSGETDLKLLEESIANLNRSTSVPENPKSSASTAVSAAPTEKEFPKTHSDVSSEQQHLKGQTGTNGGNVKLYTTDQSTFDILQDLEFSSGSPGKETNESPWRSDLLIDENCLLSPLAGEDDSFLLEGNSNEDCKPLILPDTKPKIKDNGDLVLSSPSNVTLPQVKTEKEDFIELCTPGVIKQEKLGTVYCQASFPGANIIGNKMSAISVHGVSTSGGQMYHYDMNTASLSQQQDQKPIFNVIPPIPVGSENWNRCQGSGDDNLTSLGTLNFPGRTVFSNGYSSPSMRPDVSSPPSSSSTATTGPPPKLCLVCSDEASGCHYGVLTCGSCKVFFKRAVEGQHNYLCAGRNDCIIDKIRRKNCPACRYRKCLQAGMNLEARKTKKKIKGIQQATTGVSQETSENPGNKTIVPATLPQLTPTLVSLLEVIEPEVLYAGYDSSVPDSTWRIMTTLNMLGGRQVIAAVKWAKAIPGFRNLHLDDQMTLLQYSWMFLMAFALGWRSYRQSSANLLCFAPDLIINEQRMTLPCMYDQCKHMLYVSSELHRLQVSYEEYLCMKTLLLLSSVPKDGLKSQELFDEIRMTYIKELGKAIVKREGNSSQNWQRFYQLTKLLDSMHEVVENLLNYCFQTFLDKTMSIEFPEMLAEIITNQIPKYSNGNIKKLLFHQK

COP(=O)(OC)O/C(=C\Cl)c1cc(Cl)c(Cl)cc1Cl
inactive: Potency [1] | Potency [2] | Potency [3] | Potency [4] | Potency [5] | outcome [6] | Potency [7] | outcome [8] | outcome [9] | outcome [10] | Potency [11] | Potency [12] | Potency [13]

Fc1ccc(C(OCCN2CCN(CCCc3ccccc3)CC2)c2ccc(F)cc2)cc1
inactive: Potency [1] | Potency [3] | outcome [15] | Potency [4] | Potency [5] | outcome [16] | outcome [6] | Potency [7] | outcome [8] | outcome [9] | outcome [10] | Potency [11] | Potency [13]
active: Potency [14] 29.8 µM

Clc1cc(Cl)c(-c2cc(Cl)c(Cl)cc2Cl)cc1Cl
inactive: Potency [1] | Potency [14] | Potency [3] | outcome [15] | Potency [4] | Potency [5] | outcome [16] | outcome [6] | Potency [7] | outcome [8] | outcome [9] | outcome [10] | Potency [11] | Potency [12] | Potency [13] | Potency [17] | Potency [18]

COc1ccc2[nH]cc(CCN(C(C)C)C(C)C)c2c1
inactive: Potency [1] | Potency [14] | Potency [3] | Potency [19] | outcome [15] | Potency [4] | Potency [5] | outcome [16] | outcome [6] | Potency [7] | outcome [8] | outcome [9] | outcome [10] | Potency [11] | Potency [12] | Potency [13] | Potency [17]

CCCCCCC[CH2][Sn]([Cl])([Cl])[CH2]CCCCCCC
inactive: Potency [1] | Potency [14] | Potency [3] | outcome [15] | Potency [4] | Potency [5] | outcome [16] | outcome [6] | Potency [7] | outcome [9] | outcome [10] | Potency [11] | Potency [12] | Potency [13]
active: Potency [19] 48.5 µM

O=[N+]([O-])c1cccc2cccc([N+](=O)[O-])c12
active: Potency [19] 9.73 µM
inactive: Potency [1] | Potency [14] | outcome [15] | Potency [4] | Potency [5] | outcome [16] | outcome [6] | Potency [7] | outcome [8] | outcome [9] | outcome [10] | Potency [11] | Potency [12] | Potency [13] | Potency [17]

CN1C(=O)[C@@H](NC(=O)c2cc3ccccc3[nH]2)N=C(c2ccccc2)c2ccccc21
active: Potency [1] 11.9 µM | Potency [19] 10.6 µM
inactive: Potency [14] | Potency [3] | outcome [15] | Potency [4] | Potency [5] | Potency [7] | outcome [8] | outcome [9] | outcome [10] | Potency [11] | Potency [12] | Potency [13]

S=C=Nc1ccccc1
inactive: Potency [1] | Potency [14] | Potency [3] | outcome [15] | Potency [4] | Potency [5] | outcome [16] | outcome [6] | Potency [7] | outcome [8] | outcome [9] | outcome [10] | Potency [11] | Potency [12] | Potency [13] | Potency [17] | Potency [18]
active: Potency [19] 28.2 µM

c1ccc(Nc2ccc(Nc3ccccc3)cc2)cc1
inactive: Potency [1] | Potency [14] | outcome [15] | Potency [5] | outcome [16] | outcome [6] | Potency [7] | outcome [8] | outcome [9] | outcome [10] | Potency [11] | Potency [12] | Potency [13] | Potency [17]
active: Potency [3] 24.2 µM | Potency [19] 8.6 µM

ClSC(Cl)(Cl)Cl
inactive: Potency [1] | Potency [14] | Potency [3] | Potency [19] | outcome [15] | Potency [5] | outcome [6] | Potency [7] | outcome [8] | outcome [9] | outcome [10] | Potency [11] | Potency [12] | Potency [13]

Cc1cc2c3c(c1)C(c1ccccc1)=N[C@@H](NC(=O)c1ccncc1)C(=O)N3CC2
inactive: Potency [1] | Potency [14] | Potency [3] | outcome [15] | Potency [4] | Potency [5] | Potency [7] | outcome [8] | outcome [9] | outcome [10] | Potency [11] | Potency [12] | Potency [13]

O=[N+]([O-])C(Br)Br
inactive: Potency [1] | Potency [2] | outcome [15] | Potency [4] | Potency [5] | outcome [6] | Potency [7] | outcome [8] | outcome [9] | outcome [10] | Potency [11] | Potency [12] | Potency [13] | Potency [17] | Potency [18]

N#CC(C#N)=NNc1cccc(Cl)c1
inactive: Potency [1] | Potency [3] | outcome [15] | Potency [4] | Potency [5] | outcome [16] | outcome [6] | Potency [7] | outcome [8] | outcome [9] | outcome [10] | Potency [11] | Potency [12] | Potency [13]
active: Potency [14] 7.7 µM | Potency [19] 0.109 µM

CCC(C)c1cccc(C(C)CC)c1O (configuration not stated)
active: Potency [19] 13.7 µM
inactive: Potency [1] | Potency [14] | Potency [3] | outcome [15] | Potency [4] | Potency [5] | outcome [16] | Potency [7] | outcome [9] | outcome [10] | Potency [11] | Potency [12] | Potency [13]

COc1c2c(cc3c1OCO3)CCN(C)C2
inactive: Potency [1] | Potency [14] | Potency [3] | fluorescence, relative to Rose Bengal [15] 0.142% [at 18.6 µM] | fluorescence, % of fluorescein control [4] -0.0459% [at 18.6 µM] | fluorescence, % of triamterene [5] 0.0083% [at 18.6 µM] | fluorescence, % of fluorescein [6] -0.0183% [at 18.6 µM] | fluorescence, % of fluorescent control [7] 0.395% [at 18.6 µM] | fluorescence, % of fluorescent control [9] 0.174% [at 18.6 µM] | fluorescence, % of Rose Bengal [10] -0.194% [at 18.6 µM] | fluorescence, % of fluorescent control [11] -0.0127% [at 18.6 µM] | fluorescence, % of fluorescein control [12] -0.0107% [at 18.6 µM] | fluorescence, % of fluorescent control [13] -0.0807% [at 18.6 µM] | Potency [17] | Potency [18]

C[C@]12C/C(=C/O)C(=O)C[C@@H]1CC[C@@H]1[C@@H]2CC[C@@]2(C)[C@H]1CC[C@]2(C)O
inactive: Potency [1] | Potency [3] | outcome [15] | Potency [4] | Potency [5] | outcome [16] | Potency [7] | outcome [8] | outcome [9] | outcome [10] | Potency [11] | Potency [12] | Potency [13] | Potency [17]
active: Potency [2] 49 µM
